For 17 compounds, outcome results are on record in PubChem BioAssay AID687042 (Broad Institute, 2013).

Active and inactive are the calls of the source.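 How the source made its calls: active means absorbance drop of 50% or more relative to neutral controls, with potency under twice the top valid dose; inactive means the rest, including effects in the opposite direction.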

Chain of Protein disulfide-isomerase A6 (Homo sapiens) (Q15084 whole entry, looked up): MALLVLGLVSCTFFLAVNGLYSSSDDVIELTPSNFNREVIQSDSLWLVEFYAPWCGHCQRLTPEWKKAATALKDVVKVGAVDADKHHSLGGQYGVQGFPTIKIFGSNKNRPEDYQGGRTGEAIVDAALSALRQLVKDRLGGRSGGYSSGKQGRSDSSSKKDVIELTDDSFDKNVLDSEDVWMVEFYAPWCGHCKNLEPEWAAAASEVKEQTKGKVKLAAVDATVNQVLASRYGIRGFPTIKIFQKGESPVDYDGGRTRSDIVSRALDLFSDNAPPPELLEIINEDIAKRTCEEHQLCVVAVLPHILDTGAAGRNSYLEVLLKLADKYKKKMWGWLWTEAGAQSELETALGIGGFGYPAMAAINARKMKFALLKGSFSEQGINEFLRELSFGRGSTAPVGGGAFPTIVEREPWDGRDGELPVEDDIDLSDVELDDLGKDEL

The assay has as its target Protein disulfide-isomerase A6 (Homo sapiens) (UniProt Q15084). In words: ERp5 reductase inhibition, dose response, selectivity assay for PDI inhibitor project, biochemical, insulin aggregation, absorbance, dry powder, set 2 (AID 687042). Conditions: ERp5 insulin reduction aggregation, absorbance 650 nm; series mostly up to 35 µM.
Consider `C=CCOc1ccc(CN2CCC(CCOc3ccccc3)(C(=O)NC3CCCC3)CC2)cc1Cl`, for which the result was inactive.

On to `CCOC(=O)C1(CCOc2ccccc2)CCN(C(=O)OC(C)(C)C)CC1`, for which the outcome was inactive.

`C/C1=C\C[C@H](OC(=O)c2ccc(O)cc2)/C(C)=C/[C@@H](O)C(C)(C)CCC1`: the call was inactive.

`CCNC(=O)C1(CCOc2ccccc2)CCN(Cc2ccc(O)c(Cl)c2)CC1`: the result was inactive.

With `CCOC(=O)C1CCN(C(=O)OC(C)(C)C)CC1`, the compound was called inactive.

Consider `CCOC(=O)C1(CCOC)CCCN(Cc2ccc(Cl)cc2)C1` (configuration not stated), for which the compound was classed as inactive.

For `C=CCOc1ccc(CN2CCC(CCOc3ccccc3)(C(=O)O)CC2)cc1Cl`, the result was inactive.

For `CCOC(=O)C1(CCOc2ccccc2)CCN(Cc2cccc(Cl)c2)CC1`, the call was inactive.

On to `CCOC(=O)C1(CCOc2ccccc2)CCN(Cc2ccc3[nH]c(=O)oc3c2)CC1`, for which the compound was classed as inactive.

As to `O=C(NC1CCCC1)C1(CCOc2ccccc2)CCN(Cc2ccc(O)c(Cl)c2)CC1`, the compound was classed as inactive.

Regarding `C/C1=C\[C@@H](O)C(C)(C)CCCC2(C)OC2C[C@@H]1OC(=O)c1ccc(O)cc1` (some centres not stated), the outcome was inactive.

Take `CCOC(=O)C1(CCOc2ccccc2)CCN(Cc2ccc(OC)cc2)CC1`: the compound was classed as inactive.

For the compound `CC(C)(C)OC(=O)C1(CCOc2ccccc2)CCN(Cc2ccc(O)c(Cl)c2)CC1`, the outcome was inactive.

With `CCOC(=O)C1(CCOC)CCN(Cc2ccc(O)c(Cl)c2)CC1`, the result was inactive.

`C=CCOc1ccc(CN2CCC(CCOc3ccccc3)(C(=O)OCC)CC2)cc1Cl`: the compound was classed as inactive.

In the case of `O=C(Nc1ccccc1)C1(CCOc2ccccc2)CCN(Cc2ccc(O)c(Cl)c2)CC1`, the compound was classed as inactive.

For the compound `CCOC(=O)C1(CCOc2ccccc2)CCN(C(=O)c2ccc(O)c(Cl)c2)CC1`, the compound was classed as inactive.
